± gives the standard deviation of the averaged measurements. About 5,400 targets were measured; listed, in parts, are those with the largest changes and a random draw of the rest.
Compound: Nc1nc2c(ncn2[C@@H]2O[C@H](COP(=O)(O)OP(=O)(O)OP(=O)(O)O)[C@@H](O)[C@H]2O)c(=O)[nH]1 [guanosine triphosphate]
Assay: NP40-soluble protein abundance relative to vehicle (solubility fold change) (ratio); higher = more soluble protein in presence of GTP
How it was run: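 Jurkat crude lysate prepared with a Dounce homogeniser was treated at eight concentrations spanning 0.1 to 10 mM, 10 min at room temperature then 3 min at 37 °C. Solubilisation with 0.8% NP40 and benzonase and ultracentrifugation preceded TMT labelling of the supernatant for LC-MS/MS. Fold change against the detergent-processed vehicle was determined per replicate from vsn-normalised intensities, across three independent experiments.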

Sequence of UniProt P22830 (P22830 whole entry, one chain of several): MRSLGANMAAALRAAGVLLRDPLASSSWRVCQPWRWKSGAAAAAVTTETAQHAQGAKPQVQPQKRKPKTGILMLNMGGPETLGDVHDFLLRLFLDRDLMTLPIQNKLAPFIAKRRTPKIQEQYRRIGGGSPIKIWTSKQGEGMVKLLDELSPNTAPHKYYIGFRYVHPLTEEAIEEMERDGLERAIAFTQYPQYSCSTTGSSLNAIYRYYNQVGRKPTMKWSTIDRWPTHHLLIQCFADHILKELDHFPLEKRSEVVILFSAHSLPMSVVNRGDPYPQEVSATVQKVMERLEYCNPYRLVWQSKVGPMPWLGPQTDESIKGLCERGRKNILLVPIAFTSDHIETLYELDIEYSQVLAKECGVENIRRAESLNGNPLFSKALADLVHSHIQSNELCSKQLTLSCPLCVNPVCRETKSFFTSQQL
Sequence of UniProt O43181 (O43181 whole entry): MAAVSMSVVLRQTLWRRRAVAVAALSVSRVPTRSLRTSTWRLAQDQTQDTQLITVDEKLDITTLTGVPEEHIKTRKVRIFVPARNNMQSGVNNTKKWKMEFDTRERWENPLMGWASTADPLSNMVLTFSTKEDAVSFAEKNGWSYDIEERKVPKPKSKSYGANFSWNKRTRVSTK
Sequence of UniProt O60830 (O60830 whole entry, one chain of several): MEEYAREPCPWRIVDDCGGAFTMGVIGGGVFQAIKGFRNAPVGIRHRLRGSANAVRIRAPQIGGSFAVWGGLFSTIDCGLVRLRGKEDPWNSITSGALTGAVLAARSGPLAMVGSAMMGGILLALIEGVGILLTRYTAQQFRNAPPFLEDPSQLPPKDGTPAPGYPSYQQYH
Sequence of UniProt P27824 (P27824 whole entry): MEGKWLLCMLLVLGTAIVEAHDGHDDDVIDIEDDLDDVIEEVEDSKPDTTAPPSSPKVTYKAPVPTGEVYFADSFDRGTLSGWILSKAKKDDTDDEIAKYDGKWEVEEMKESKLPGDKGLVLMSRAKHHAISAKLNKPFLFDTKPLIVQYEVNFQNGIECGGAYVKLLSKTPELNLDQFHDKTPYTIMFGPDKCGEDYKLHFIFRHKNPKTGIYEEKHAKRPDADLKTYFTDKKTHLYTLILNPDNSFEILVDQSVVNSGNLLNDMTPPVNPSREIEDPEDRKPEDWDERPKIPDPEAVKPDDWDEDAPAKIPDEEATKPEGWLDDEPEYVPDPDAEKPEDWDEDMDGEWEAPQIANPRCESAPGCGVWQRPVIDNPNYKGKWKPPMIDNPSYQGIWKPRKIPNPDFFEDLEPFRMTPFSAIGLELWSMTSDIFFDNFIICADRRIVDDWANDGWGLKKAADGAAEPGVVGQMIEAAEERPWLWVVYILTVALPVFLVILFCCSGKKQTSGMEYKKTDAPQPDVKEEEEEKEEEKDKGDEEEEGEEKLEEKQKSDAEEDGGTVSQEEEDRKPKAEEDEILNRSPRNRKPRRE
Sequence of UniProt P23246 (P23246 whole entry): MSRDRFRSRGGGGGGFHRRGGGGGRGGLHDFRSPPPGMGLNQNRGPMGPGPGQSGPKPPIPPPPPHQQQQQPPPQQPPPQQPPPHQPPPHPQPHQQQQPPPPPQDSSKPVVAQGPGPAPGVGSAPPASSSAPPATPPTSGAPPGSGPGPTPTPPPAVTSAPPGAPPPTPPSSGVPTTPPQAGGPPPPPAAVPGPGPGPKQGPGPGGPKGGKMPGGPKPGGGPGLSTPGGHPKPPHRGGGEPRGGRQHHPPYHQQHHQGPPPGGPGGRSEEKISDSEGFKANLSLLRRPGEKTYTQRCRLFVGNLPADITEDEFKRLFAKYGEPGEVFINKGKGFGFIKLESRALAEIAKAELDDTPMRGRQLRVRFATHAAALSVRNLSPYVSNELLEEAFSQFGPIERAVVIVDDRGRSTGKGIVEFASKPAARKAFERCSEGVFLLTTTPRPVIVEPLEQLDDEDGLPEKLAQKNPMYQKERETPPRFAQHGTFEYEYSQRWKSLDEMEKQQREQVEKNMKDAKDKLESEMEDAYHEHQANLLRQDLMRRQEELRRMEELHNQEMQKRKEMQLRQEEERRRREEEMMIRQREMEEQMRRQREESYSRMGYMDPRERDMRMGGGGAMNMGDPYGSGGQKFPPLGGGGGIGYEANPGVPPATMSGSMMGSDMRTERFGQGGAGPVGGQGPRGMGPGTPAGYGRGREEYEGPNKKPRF
Sequence of UniProt P49736 (P49736 whole entry): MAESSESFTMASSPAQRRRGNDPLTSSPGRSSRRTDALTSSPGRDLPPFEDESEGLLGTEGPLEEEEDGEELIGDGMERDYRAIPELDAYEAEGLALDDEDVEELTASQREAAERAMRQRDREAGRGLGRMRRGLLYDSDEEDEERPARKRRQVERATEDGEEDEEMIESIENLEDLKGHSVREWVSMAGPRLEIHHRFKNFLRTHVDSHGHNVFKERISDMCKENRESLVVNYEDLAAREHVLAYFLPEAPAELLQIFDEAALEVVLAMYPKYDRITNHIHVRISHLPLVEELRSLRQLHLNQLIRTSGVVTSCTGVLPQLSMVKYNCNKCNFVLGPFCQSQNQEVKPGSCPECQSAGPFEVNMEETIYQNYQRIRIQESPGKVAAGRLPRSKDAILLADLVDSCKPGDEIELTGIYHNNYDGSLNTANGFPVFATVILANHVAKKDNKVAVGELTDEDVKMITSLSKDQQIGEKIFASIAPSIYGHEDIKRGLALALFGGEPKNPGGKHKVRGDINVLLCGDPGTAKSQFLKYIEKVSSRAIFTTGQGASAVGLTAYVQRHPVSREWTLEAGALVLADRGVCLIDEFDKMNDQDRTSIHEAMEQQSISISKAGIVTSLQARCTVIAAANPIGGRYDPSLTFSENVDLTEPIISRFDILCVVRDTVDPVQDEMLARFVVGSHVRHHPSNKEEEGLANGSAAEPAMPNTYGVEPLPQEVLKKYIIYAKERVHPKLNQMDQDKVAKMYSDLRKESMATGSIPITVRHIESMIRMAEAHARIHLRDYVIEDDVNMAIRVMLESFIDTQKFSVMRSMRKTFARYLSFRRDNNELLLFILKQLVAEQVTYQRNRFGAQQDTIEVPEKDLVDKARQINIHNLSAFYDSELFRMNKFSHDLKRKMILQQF
Sequence of UniProt P27144 (P27144 whole entry): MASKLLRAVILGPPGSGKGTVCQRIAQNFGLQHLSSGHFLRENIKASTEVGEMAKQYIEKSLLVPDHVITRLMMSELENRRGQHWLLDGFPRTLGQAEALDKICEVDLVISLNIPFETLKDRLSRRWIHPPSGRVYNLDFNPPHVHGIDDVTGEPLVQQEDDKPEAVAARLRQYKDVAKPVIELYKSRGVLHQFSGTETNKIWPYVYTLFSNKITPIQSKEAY
Sequence of UniProt P50583 (P50583 whole entry): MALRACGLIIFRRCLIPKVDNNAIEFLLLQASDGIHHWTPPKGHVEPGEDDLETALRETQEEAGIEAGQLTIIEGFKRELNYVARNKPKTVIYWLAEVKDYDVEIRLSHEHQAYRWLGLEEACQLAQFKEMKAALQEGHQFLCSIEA
Sequence of UniProt P06729 (P06729 whole entry): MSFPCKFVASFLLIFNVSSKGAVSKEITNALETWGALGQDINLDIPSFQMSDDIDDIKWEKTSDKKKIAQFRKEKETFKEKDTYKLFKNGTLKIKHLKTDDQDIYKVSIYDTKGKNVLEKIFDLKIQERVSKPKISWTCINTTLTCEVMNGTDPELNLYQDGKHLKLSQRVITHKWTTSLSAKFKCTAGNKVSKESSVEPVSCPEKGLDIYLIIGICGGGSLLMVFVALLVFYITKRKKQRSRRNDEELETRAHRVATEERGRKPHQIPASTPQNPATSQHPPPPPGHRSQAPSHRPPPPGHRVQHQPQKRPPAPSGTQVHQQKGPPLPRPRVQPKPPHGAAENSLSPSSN
Sequence of UniProt P54578 (P54578 whole entry): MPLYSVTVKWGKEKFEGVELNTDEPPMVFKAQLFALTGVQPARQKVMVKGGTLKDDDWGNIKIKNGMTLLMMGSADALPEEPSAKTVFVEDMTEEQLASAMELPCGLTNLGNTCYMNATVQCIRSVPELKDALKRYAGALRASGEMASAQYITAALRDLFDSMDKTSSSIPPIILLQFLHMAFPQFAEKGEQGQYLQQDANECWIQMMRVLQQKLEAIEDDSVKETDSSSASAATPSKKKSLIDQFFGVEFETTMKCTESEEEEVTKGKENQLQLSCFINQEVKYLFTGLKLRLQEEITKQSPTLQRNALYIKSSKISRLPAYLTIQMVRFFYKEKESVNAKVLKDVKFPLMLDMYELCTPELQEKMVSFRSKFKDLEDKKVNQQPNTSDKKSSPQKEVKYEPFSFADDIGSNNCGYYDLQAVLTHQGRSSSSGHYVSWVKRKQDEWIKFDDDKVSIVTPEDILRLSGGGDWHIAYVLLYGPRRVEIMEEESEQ
Sequence of UniProt P50897 (P50897 whole entry): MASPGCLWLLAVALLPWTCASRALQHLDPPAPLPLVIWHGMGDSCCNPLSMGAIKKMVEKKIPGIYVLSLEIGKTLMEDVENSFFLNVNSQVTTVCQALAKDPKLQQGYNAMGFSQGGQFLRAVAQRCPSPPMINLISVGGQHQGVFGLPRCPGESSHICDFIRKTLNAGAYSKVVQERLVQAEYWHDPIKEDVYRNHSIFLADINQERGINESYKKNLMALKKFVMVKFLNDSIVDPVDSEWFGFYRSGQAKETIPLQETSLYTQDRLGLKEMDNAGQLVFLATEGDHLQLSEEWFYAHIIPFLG
Sequence of UniProt O95232 (O95232 whole entry, one chain of several): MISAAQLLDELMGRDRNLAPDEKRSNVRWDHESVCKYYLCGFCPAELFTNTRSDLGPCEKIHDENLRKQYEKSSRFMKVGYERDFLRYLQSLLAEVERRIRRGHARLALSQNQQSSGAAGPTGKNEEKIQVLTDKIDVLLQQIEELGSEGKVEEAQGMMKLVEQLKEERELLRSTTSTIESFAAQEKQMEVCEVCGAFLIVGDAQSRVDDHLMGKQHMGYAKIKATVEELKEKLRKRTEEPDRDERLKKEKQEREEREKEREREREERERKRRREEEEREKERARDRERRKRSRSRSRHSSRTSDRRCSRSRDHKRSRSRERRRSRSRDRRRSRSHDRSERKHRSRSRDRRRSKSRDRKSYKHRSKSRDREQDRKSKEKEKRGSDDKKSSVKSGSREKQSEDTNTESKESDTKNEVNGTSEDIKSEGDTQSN

Target	NP40-soluble protein abundance (concentration: 0.1mM)	NP40-soluble protein abundance (concentration: 0.5mM)	NP40-soluble protein abundance (concentration: 1mM)	NP40-soluble protein abundance (concentration: 2mM)	NP40-soluble protein abundance (concentration: 4mM)	NP40-soluble protein abundance (concentration: 6mM)	NP40-soluble protein abundance (concentration: 8mM)	NP40-soluble protein abundance (concentration: 10mM)
NUDT2 (UniProt P50583)	0.93 ± 0.17	0.902 ± 0.14	0.884 ± 0.15	0.877 ± 0.15	1.8 ± 0.49	1.24 ± 0.23	1.48 ± 0.34	1.16 ± 0.26
NDUFS4 (UniProt O43181)	1 ± 0.029	1.047 ± 0.0028	1.08 ± 0.053	1.12 ± 0.1	1.09 ± 0.12	1.1 ± 0.12	1.14 ± 0.18	1.1 ± 0.15
J3KPP4|O95232|H0YA81 (UniProt O95232)	1.13 ± 0.027	1.45 ± 0.062	1.54 ± 0.1	1.54 ± 0.095	1.56 ± 0.12	1.63 ± 0.13	1.72 ± 0.19	1.74 ± 0.18
P15531-2|P22392-2|Q32Q12 (UniProt Q32Q12+P22392+P15531)	0.983 ± 0.029	0.946 ± 0.049	0.903 ± 0.045	0.909 ± 0.068	0.9 ± 0.017	0.878 ± 0.04	0.822 ± 0.06	0.839 ± 0.025
NUP62 (UniProt P37198)	0.8692 ± 0.0052	0.889 ± 0.025	1.01 ± 0.021	0.955 ± 0.038	0.988 ± 0.064	1.06 ± 0.053	1.08 ± 0.052	1.19 ± 0.047
SFPQ (UniProt P23246)	0.998 ± 0.053	0.989 ± 0.086	1.03 ± 0.13	1.23 ± 0.14	1.61 ± 0.22	1.85 ± 0.28	2 ± 0.35	2.04 ± 0.36
MCM2 (UniProt P49736)	1.01 ± 0.052	1.07 ± 0.071	0.975 ± 0.074	0.985 ± 0.099	0.974 ± 0.1	0.983 ± 0.1	0.944 ± 0.083	0.929 ± 0.074
UniProt P27824|P27824-2	0.965 ± 0.034	1 ± 0.013	0.95 ± 0.04	0.928 ± 0.048	0.883 ± 0.061	0.922 ± 0.06	0.906 ± 0.035	0.896 ± 0.051
K7EPN2|P22830|P22830-2 (UniProt P22830)	1.06 ± 0.013	1.06 ± 0.034	0.972 ± 0.015	0.945 ± 0.055	0.958 ± 0.039	0.939 ± 0.03	0.928 ± 0.043	0.885 ± 0.05
PPT1 (UniProt P50897)	0.888 ± 0.06	0.859 ± 0.12	0.968 ± 0.083	0.872 ± 0.12	0.873 ± 0.068	0.887 ± 0.11	0.876 ± 0.059	0.861 ± 0.099
AK4 (UniProt P27144)	0.983 ± 0.072	0.887 ± 0.088	1.03 ± 0.042	1 ± 0.075	1.03 ± 0.11	0.987 ± 0.11	0.975 ± 0.16	0.983 ± 0.11
UniProt O60830|O60830-2|V9GYS0	1.82 ± 0.63	1 ± 0.039	0.957 ± 0.15	1.01 ± 0.13	1 ± 0.11	0.969 ± 0.13	0.942 ± 0.051	0.955 ± 0.045
UniProt P06729	0.895 ± 0.023	0.902 ± 0.035	0.912 ± 0.02	0.88 ± 0.072	0.852 ± 0.038	0.89 ± 0.053	0.893 ± 0.036	0.903 ± 0.039
UniProt P54578|P54578-2	0.975 ± 0.029	0.998 ± 0.021	0.935 ± 0.027	0.922 ± 0.013	0.903 ± 0.026	0.897 ± 0.02	0.895 ± 0.038	0.876 ± 0.046
J3KPS0|Q9NXW2|Q9NXW2-2 (UniProt Q9NXW2)	1.01 ± 0.065	0.995 ± 0.088	0.984 ± 0.083	0.935 ± 0.064	0.913 ± 0.066	0.918 ± 0.1	0.967 ± 0.082	0.925 ± 0.063

Source: the supplement of paper PMC6411743
